This is an account of results in PubChem BioAssay (EPA / NIEHS).

Inconclusive results are not listed. Calls of active or inactive are those of the source. The calls were made as follows, unless noted: active = hit-call score of the fitted dose curve at least 0.9, where 1 is the maximum; inactive = score below 0.9.

Assay [1] concerns the target Paired box protein Pax-6 (Homo sapiens) (UniProt P26367). Description: ATG_Pax6_CIS: Attagene CIS-FACTORIAL HepG2 Assay for human Paired Box 6 (PAX6) (AID 2282956). Conditions: HepG2 CIS-FACTORIAL PAX6 reporter transcription, RNA readout; actives raise or lower the signal. The procedure, abridged:
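HepG2 cells transiently transfected with cis-promoter-driven multiplexed reporter units sensing endogenous transcription factor activity; 24 h chemical exposure. Reporter mRNA quantified by RT-PCR, 6-FAM labelling, HpaI digestion and capillary electrophoresis; bidirectional fit versus DMSO baseline.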

The nature of assay [2]: ATG_PXRE_CIS: Attagene CIS-FACTORIAL HepG2 Assay for human Pregnane X Receptor Element (PXRE) (AID 2282957). Conditions: HepG2 Attagene CIS-FACTORIAL PXRE reporter, mRNA; actives raise or lower the signal. The procedure, abridged: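 Cis-element reporter mRNA in human hepatoma HepG2 cells is measured 24 h post-dosing by RT-PCR, primer-extension labeling and capillary electrophoresis; gain or loss of signal is fitted relative to DMSO.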

Assay [3] can be described thus: ATG_PPRE_CIS: Attagene CIS-FACTORIAL HepG2 Assay for human Peroxisome Proliferator-activated Response Element (PPRE) (AID 2282958). Conditions: HepG2 PPRE cis-element reporter, Attagene transcription factor profiling; actives raise or lower the signal. In a few lines: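 Read-out: fluorescent reporter mRNA fragments resolved by capillary electrophoresis after RT-PCR. HepG2 cells carried transiently transfected PPRE-driven cis reporter constructs and were dosed for 24 h; gain or loss of signal fitted relative to DMSO.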

A short description of assay [4]: ATG_RORE_CIS: Attagene CIS-FACTORIAL HepG2 Assay for human RAR-related Orphan Receptor Element (RORE) (AID 2282959). Particulars: HepG2 Attagene cis-factorial RORE reporter, mRNA; actives raise or lower the signal. In a few lines:
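Readout: fluorescent reporter mRNA by RT-PCR plus capillary electrophoresis, 24 h after dosing transfected HepG2 cells. Endogenous transcription factor activity on a cis promoter element is measured. Gain or loss of signal fitted against DMSO.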

A short description of assay [5]: ATG_Sox_CIS: Attagene CIS-FACTORIAL HepG2 Assay for human SRY-box transcription factor (SOX) (AID 2282960). Particulars: HepG2 Attagene cis-factorial SOX reporter, mRNA; actives raise or lower the signal. In a few lines: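 Read-out: fluorescent RT-PCR products of SOX1-linked reporter transcripts resolved by capillary electrophoresis, fitted bidirectionally against DMSO. Transiently transfected HepG2 cells, 24 h after chemical exposure, endogenous transcription factor activity.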

The target of assay [6] is Transcription factor Sp1 (Homo sapiens) (UniProt P08047). Description: ATG_Sp1_CIS: Attagene CIS-FACTORIAL HepG2 Assay for human Specificity Protein 1 (Sp1) (AID 2282961). Conditions: HepG2 Sp1 cis-reporter transcription, actives raise or lower the signal. The procedure, abridged: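 Read-out: fluorescence of 6-FAM-labeled, HpaI-digested RT-PCR products separated by capillary electrophoresis. HepG2 cells carried transfected cis-element reporter units and were exposed to chemicals for 24 h; gain or loss of signal fitted relative to DMSO.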

The nature of assay [7]: ATG_SREBP_CIS: Attagene CIS-FACTORIAL HepG2 Assay for human Sterol Regulatory Element Binding (SREBP) (AID 2282962). Conditions: HepG2 Attagene cis-factorial SREBP reporter, mRNA; actives raise or lower the signal. In a few lines: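 HepG2 cells transiently transfected with multiplexed cis-promoter reporter units sensing endogenous transcription factors; reporter mRNA measured 24 h after dosing by RT-PCR, 6-FAM labeling, HpaI digestion and capillary electrophoresis. Bidirectional fit versus DMSO.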

For assay [8], the target named is Signal transducer and activator of transcription 3 (Homo sapiens) (UniProt P40763). Description: ATG_STAT3_CIS: Attagene CIS-FACTORIAL HepG2 Assay for human Signal Transducer and Activator of Transcription 3 (STAT3) (AID 2282963). Particulars: HepG2, Attagene cis-factorial STAT3 reporter transcription; actives raise or lower the signal. In a few lines: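 Endogenous STAT3-responsive cis-element activity was read in transiently transfected HepG2 cells after 24 h treatment. Reporter transcripts were quantified via RT-PCR and capillary electrophoresis, with DMSO as negative control and bidirectional curve fitting.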

The nature of assay [9]: ATG_TCF_b_cat_CIS: Attagene CIS-FACTORIAL HepG2 Assay for human T-Cell-Factor with beta-catenin (TCF/b-cat) (AID 2282965). Conditions: HepG2 TCF/beta-catenin cis-reporter transcription, actives raise or lower the signal. In a few lines: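 Endogenous transcription factor activity is captured through cis-promoter reporter constructs transiently introduced into human HepG2 liver cells. Induced reporter mRNA is measured after 24 h and fitted bidirectionally relative to DMSO.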

The nature of assay [10]: ATG_TAL_CIS: Attagene CIS-FACTORIAL HepG2 Assay for human TAL Basal Promoter (AID 2282966).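 Also: background control endpoint measuring basal TAL promoter reporter mRNA not a specific factor.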 Conditions: HepG2 Attagene cis-factorial TAL promoter reporter; actives raise or lower the signal. The procedure, abridged: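 In this cell-based multiplex, HepG2 liver cells bearing cis-promoter reporter constructs are dosed for 24 hours. Total RNA is reverse-transcribed and amplified, labelled fragments are sized by capillary electrophoresis, and signal changes are fitted bidirectionally versus DMSO.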

Assay [11] is described as follows: ATG_TGFb_CIS: Attagene CIS-FACTORIAL HepG2 Assay for human Transforming Growth Factor (TGF) (AID 2282967). Conditions: HepG2 Attagene CIS TGFb reporter, mRNA transcription; actives raise or lower the signal. The procedure, abridged: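 HepG2 cells transiently transfected with cis-promoter-driven multiple reporter units measure endogenous TF activity; reporter mRNA quantified at 24 h by RT-PCR, FAM labeling, HpaI digestion and capillary electrophoresis. Bidirectional fit vs DMSO.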

Assay [12] in a line: ATG_VDRE_CIS: Attagene CIS-FACTORIAL HepG2 Assay for human Vitamin D Receptor Element (VDRE) (AID 2282968). Particulars: HepG2 VDRE cis-reporter transcription, actives raise or lower the signal. In a few lines: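 Reporter mRNA induction, quantified by capillary electrophoresis of fluorescently labelled RT-PCR products, was read 24 h after dosing HepG2 cells carrying transiently transfected cis-regulated reporter units; gain or loss relative to DMSO.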

In assay [13] the target is Nuclear receptor subfamily 1 group I member 3 (Homo sapiens) (UniProt Q14994). Description: ATG_CAR_TRANS: Attagene TRANS-FACTORIAL HepG2 Assay for human Constitutive Androstane Receptor (CAR) (AID 2282969; active = hit-call score of the fitted dose curve at least 0.9, where 1 is the maximum;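 also: activators raise reporter mRNA above DMSO so AC50 marks induction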). Conditions: HepG2 Attagene TRANS-FACTORIAL CAR reporter. The procedure, abridged:
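Readout is reporter mRNA induction, quantified by fluorescent primer extension and capillary electrophoresis after RT-PCR. Cells were HepG2 transiently carrying chimeric NR-Gal4 constructs with GAL4-UAS reporters, treated for 24 h; activity scored upward from DMSO.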

The target in assay [14] is Estrogen receptor (Homo sapiens) (UniProt P03372). Briefly: ATG_ERa_TRANS: Attagene TRANS-FACTORIAL HepG2 Assay for human Estrogen Receptor alpha (ERa) (AID 2282970; active = hit-call score of the fitted dose curve at least 0.9, where 1 is the maximum). Particulars: HepG2 Attagene TRANS ERa GAL4 reporter, mRNA. The procedure, abridged:
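After 24 h of compound treatment, RNA from HepG2 cells bearing transfected GAL4-UAS reporter constructs is converted to cDNA, amplified and fluorescently labelled. Capillary electrophoresis resolves the ERa-linked reporter; DMSO serves as negative control.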

Assay [15] has as its target X-box-binding protein 1 (Homo sapiens) (UniProt P17861). Description: ATG_Xbp1_CIS: Attagene CIS-FACTORIAL HepG2 Assay for human X-box Binding Protein 1 (XBP1) (AID 2282972). Particulars: HepG2 XBP1 cis-element reporter, Attagene multiplex; actives raise or lower the signal. The procedure, abridged:
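HepG2 cells transiently transfected with multiple cis-element reporter units report endogenous TF activity; 24 h exposure, then reporter mRNA measured by RT-PCR, 6-FAM labelling, HpaI digestion and capillary electrophoresis. Bidirectional fitting versus DMSO.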

Assay [16] can be described thus: ATG_M_19_TRANS: Attagene TRANS-FACTORIAL HepG2 Assay for M19 Transcription Factor (Internal Marker) (AID 2282974; active = hit-call score of the fitted dose curve at least 0.9, where 1 is the maximum). Particulars: HepG2 Attagene TRANS-FACTORIAL M19 internal marker reporter. The procedure, abridged: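 24 h chemical exposure of transiently transfected HepG2 (MRTU library). RNA → oligo(dT) RT → PCR → 6-FAM labelling → HpaI cut → CE fluorescence. Positive-direction fit vs DMSO baseline; background internal-marker readout.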

The nature of assay [17]: ATG_GAL4_TRANS: Attagene TRANS-FACTORIAL HepG2 Assay for GAL4 (Internal Marker) (AID 2282976; active = hit-call score of the fitted dose curve at least 0.9, where 1 is the maximum). Conditions: HepG2 Attagene TRANS GAL4 internal marker reporter. The procedure, abridged: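 RT-PCR/capillary electrophoresis readout of reporter mRNA. HepG2, transient MRTU transfection (GAL4-UAS reporters), 24 h compound exposure. Background-control endpoint, positive direction vs DMSO baseline.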

The nature of assay [18]: ATG_TA_CIS: Attagene CIS-FACTORIAL HepG2 Assay for human TA Basal Promoter (AID 2282964). Particulars: HepG2 Attagene CIS-factorial TA basal promoter reporter; actives raise or lower the signal. In a few lines:
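HepG2 cells transiently transfected with multiple reporter units under cis promoter elements, reporting endogenous transcription factor activity; this endpoint tracks the TA basal promoter as background control. Reporter mRNA after 24 h dosing measured by RT-PCR/capillary electrophoresis; bidirectional fits versus DMSO.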

Chain of Transcription factor Sp1 (Homo sapiens) (P08047 whole entry, looked up): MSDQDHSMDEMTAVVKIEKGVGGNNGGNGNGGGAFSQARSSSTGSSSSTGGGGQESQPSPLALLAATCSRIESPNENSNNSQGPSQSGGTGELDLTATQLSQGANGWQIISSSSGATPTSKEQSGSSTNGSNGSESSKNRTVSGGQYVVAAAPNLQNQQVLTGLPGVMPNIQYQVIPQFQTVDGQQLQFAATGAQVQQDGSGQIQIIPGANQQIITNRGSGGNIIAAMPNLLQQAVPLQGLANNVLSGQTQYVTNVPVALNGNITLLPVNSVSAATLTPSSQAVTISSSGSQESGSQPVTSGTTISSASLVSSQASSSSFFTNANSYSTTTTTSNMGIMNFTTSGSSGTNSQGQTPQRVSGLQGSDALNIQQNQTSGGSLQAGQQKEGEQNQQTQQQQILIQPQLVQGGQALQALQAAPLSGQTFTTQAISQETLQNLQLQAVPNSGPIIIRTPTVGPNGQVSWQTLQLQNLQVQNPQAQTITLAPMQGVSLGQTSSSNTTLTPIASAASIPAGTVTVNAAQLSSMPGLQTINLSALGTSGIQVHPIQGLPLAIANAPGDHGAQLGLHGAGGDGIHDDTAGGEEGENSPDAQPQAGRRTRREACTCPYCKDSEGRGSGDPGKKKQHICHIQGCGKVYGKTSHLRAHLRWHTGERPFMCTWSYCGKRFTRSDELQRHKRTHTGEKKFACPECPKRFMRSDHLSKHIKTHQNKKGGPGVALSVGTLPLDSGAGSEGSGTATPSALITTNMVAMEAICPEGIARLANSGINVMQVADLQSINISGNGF
Chain of Signal transducer and activator of transcription 3 (Homo sapiens) (P40763 whole entry, looked up): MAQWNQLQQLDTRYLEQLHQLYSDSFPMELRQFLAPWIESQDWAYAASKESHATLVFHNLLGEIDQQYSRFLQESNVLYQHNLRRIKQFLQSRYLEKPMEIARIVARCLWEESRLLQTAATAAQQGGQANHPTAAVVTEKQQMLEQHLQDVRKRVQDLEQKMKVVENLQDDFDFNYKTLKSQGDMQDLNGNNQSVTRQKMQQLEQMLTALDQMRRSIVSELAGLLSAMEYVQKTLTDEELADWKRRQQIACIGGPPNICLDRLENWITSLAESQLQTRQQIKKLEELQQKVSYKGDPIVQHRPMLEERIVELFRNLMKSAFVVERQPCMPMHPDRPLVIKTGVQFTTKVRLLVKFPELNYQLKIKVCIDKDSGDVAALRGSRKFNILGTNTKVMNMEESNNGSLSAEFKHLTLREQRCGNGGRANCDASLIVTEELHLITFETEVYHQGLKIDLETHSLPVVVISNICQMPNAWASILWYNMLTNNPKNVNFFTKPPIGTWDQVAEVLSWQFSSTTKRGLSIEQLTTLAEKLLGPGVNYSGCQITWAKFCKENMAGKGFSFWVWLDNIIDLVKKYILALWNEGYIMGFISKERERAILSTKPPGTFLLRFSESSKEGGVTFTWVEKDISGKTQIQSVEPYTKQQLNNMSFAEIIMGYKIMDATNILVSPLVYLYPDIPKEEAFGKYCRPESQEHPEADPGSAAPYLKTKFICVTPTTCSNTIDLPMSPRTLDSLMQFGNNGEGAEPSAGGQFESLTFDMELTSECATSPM
Chain of Estrogen receptor (Homo sapiens) (P03372 whole entry, looked up, the tested form may be a part): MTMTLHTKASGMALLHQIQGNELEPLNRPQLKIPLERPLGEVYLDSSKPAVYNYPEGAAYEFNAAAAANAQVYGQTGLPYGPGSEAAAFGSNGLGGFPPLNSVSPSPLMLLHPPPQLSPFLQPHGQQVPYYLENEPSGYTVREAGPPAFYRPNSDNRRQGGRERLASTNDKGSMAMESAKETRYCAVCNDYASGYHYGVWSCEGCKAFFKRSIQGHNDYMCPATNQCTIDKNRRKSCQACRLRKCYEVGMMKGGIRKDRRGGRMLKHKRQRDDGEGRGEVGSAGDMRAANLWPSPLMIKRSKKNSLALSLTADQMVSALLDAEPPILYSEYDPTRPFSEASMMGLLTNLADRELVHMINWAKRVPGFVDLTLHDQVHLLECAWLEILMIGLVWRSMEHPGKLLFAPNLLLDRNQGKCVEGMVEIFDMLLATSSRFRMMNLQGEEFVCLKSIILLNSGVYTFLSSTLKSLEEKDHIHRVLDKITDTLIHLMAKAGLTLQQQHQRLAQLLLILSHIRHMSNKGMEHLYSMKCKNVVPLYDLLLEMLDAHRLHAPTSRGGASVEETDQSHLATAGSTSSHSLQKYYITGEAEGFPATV
Chain of Paired box protein Pax-6 (Homo sapiens) (P26367 whole entry, looked up): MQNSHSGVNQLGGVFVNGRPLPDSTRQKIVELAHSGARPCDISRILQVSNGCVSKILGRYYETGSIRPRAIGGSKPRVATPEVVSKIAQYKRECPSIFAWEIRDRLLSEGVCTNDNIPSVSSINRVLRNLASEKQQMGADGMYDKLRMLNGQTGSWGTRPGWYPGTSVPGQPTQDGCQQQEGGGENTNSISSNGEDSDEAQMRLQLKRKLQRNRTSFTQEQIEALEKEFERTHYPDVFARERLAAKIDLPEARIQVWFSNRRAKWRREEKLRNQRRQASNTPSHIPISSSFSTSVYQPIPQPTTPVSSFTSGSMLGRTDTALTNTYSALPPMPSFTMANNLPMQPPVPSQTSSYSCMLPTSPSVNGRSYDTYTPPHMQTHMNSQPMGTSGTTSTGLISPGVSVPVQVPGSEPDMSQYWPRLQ
Chain of X-box-binding protein 1 (Homo sapiens) (P17861 whole entry, looked up): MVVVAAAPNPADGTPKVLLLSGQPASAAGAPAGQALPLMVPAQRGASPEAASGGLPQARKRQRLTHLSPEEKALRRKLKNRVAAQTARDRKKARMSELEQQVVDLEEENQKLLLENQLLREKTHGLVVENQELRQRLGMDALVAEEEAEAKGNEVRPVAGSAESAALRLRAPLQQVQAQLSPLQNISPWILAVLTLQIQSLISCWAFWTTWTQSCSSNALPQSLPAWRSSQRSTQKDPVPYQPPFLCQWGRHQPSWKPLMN
Chain of Nuclear receptor subfamily 1 group I member 3 (Homo sapiens) (Q14994 whole entry, looked up, the tested form may be a part): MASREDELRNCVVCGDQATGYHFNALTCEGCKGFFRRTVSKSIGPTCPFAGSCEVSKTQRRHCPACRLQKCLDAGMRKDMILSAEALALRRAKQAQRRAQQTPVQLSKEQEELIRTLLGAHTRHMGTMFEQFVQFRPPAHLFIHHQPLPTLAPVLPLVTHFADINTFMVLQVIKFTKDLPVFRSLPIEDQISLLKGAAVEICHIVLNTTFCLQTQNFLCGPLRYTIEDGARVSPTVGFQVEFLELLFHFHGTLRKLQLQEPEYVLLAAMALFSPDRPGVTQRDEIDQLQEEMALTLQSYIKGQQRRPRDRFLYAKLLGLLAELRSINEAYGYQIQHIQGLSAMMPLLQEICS

In general, AC50 refers to the midpoint of the concentration-response curve, whichever way the signal moves. As to `[Cl][Bi]([Cl])([c]1ccccc1)([c]1ccccc1)[c]1ccccc1`, the AC50 in assay [1] is 5.48 µM (active); in assay [5], 5.6 µM (active); in [9], 5.75 µM (active); in assay [14], 2.74 µM (active); in [15] it was 6.04 µM (active). Besides, the result in [2], in assay [3], in assay [4], in assay [6], in assay [7] and in [8] was inactive. For the same molecule, the molecule was classed as inactive in assay [10], in assay [11], in [12], in assay [13] and in [16].

On to `c1c[nH]cn1`, for which the molecule was called inactive in assay [1], in assay [3], in [4], in assay [5], in [6] and in assay [7]. Besides, the result in [8], in assay [9], in [10], in assay [11], in assay [12] and in assay [15] was inactive. In addition, the outcome in [16] and in assay [17] was inactive. In assay [2], the AC50 is 63.8 µM (active).

On to `OCCNCc1ccccc1`, for which the outcome in [1], in assay [2], in assay [3], in assay [4], in assay [5] and in [6] was inactive. Also, the molecule was called inactive in assay [7], in [8], in assay [18], in [10], in assay [11] and in assay [12]. Also, the result in assay [13], in assay [14], in assay [15], in assay [16] and in assay [17] was inactive.

For `CCCNC(=O)NS(=O)(=O)c1ccc(Cl)cc1`, the call in assay [1], in [2], in [3], in [4], in [5] and in assay [6] was inactive. For the same molecule, the outcome in [7], in assay [8], in assay [18], in [10], in assay [12] and in assay [14] was inactive. Moreover, the molecule was classed as inactive in assay [15], in [16] and in assay [17].

With `Cc1ccc(N)c([N+](=O)[O-])c1`, the outcome in [1], in [2], in assay [3], in [4], in assay [5] and in assay [6] was inactive. For the same molecule, the call in assay [7], in assay [8], in [9], in assay [10], in assay [11] and in assay [12] was inactive. In addition, the result in [15] and in assay [16] was inactive.
